The values that follow come from article PMC11062922 (Nature Chemical Biology, 2023).

What all share (set-up): species or system human, MV4-11 + K-562 + COLO205 + SK-N-BE2 + OVCAR-8
One assay has as its system MAP2K1. The settings on record: read-out: apparent Kd; compound concentrations: 100 nM and 1000 nM (sheet 'Samples'), CATDS: 0.27931983910668101; n = 1.
The next assay has as its system MAPK11. The note with it: read-out: apparent Kd, compound concentrations: 100 nM and 1000 nM (sheet 'Samples'), n = 1.
For the next assay, the system named is RET. The note with it: read-out: apparent Kd; compound concentrations: 100 nM and 1000 nM (sheet 'Samples'), CATDS: 0.41481657466373201; n = 1.
A further assay has as its system MAP2K2. The settings on record: read-out: apparent Kd; compound concentrations:100 nM and 1000 nM (sheet 'Samples'); n = 1.
The subject of a further assay is NQO1. The note with it: read-out: apparent Kd; compound concentrations:100 nM and 1000 nM (sheet 'Samples'); n = 1.
A further assay deals with PIK3CB. The settings on record: read-out: apparent Kd; compound concentrations:100 nM and 1000 nM (sheet 'Samples'); n = 1.
The next assay has as its system PIK3CD. The note with it: read-out: apparent Kd; compound concentrations: 100 nM and 1000 nM (sheet 'Samples'), CATDS: 0.441724722045092; n = 1.
For another assay, the system named is MAP2K5. The settings on record: read-out: apparent Kd; compound concentrations:100 nM and 1000 nM (sheet 'Samples'); n = 1.
In the next assay the test system is RIPK2. The settings on record: read-out: apparent Kd; compound concentrations:100 nM and 1000 nM (sheet 'Samples'); n = 1.
For a further assay, the system named is PBK. The note with it: read-out: apparent Kd; compound concentrations:100 nM and 1000 nM (sheet 'Samples'); n = 1.
A further assay concerns PTK6. The settings on record: read-out: apparent Kd; compound concentrations:100 nM and 1000 nM (sheet 'Samples'); n = 1.
The next assay deals with RIPK3. The settings on record: read-out: apparent Kd; compound concentrations:100 nM and 1000 nM (sheet 'Samples'); n = 1.
A further assay has as its system SIK2. The note with it: read-out: apparent Kd; compound concentrations:100 nM and 1000 nM (sheet 'Samples'); n = 1.
In another assay the test system is MAP3K12. The note with it: read-out: apparent Kd; compound concentrations:100 nM and 1000 nM (sheet 'Samples'); n = 1.
A further assay relates to NUAK1. The settings on record: read-out: apparent Kd; compound concentrations:100 nM and 1000 nM (sheet 'Samples'); n = 1.
In a further assay the test system is NUAK2. The settings on record: read-out: apparent Kd; compound concentrations:100 nM and 1000 nM (sheet 'Samples'); n = 1.
A further assay concerns MAP3K1. The note with it: read-out: apparent Kd, n = 1.
The test system of a further assay is MAP4K5. The settings on record: read-out: apparent Kd; compound concentrations: 100 nM and 1000 nM (sheet 'Samples'), CATDS: 0.32149724662749601; n = 1.
For the next assay, the system named is PLK1. The note with it: read-out: apparent Kd, compound concentrations: 100 nM and 1000 nM (sheet 'Samples'), n = 1.
A further assay deals with SLK. The settings on record: read-out: apparent Kd, compound concentrations: 100 nM and 1000 nM (sheet 'Samples'), n = 1.
For the next assay, the system named is STK10. The note with it: read-out: apparent Kd, compound concentrations: 100 nM and 1000 nM (sheet 'Samples'), n = 1.
The next assay has as its system PAICS. The note with it: read-out: apparent Kd; compound concentrations:100 nM and 1000 nM (sheet 'Samples'); n = 1.
In the next assay the test system is PIK3CG. The note with it: read-out: apparent Kd; compound concentrations:100 nM and 1000 nM (sheet 'Samples'); n = 1.
The subject of the next assay is MAP3K6. The settings on record: read-out: apparent Kd; compound concentrations: 100 nM and 1000 nM (sheet 'Samples'), CATDS: 0.469017197153689; n = 1.
A further assay concerns MAPK10. The note with it: read-out: apparent Kd; compound concentrations: 100 nM and 1000 nM (sheet 'Samples'), CATDS: 0.17874550909650799; n = 1.
The test system of the next assay is MAPK14. The note with it: read-out: apparent Kd; compound concentrations: 100 nM and 1000 nM (sheet 'Samples'), CATDS: 0.32550592526208599; n = 1.
The next assay has as its system MAPK8. The settings on record: read-out: apparent Kd; compound concentrations: 100 nM and 1000 nM (sheet 'Samples'), CATDS: 9.0808472598726403E-2; n = 1.
Another assay has as its system MAPK9. The note with it: read-out: apparent Kd; compound concentrations: 100 nM and 1000 nM (sheet 'Samples'), CATDS: 0.14012416738293099; n = 1.
Another assay has as its system MAPKAPK2. The note with it: read-out: apparent Kd; compound concentrations: 100 nM and 1000 nM (sheet 'Samples'), CATDS: 0.240899887861172; n = 1.
A further assay concerns NLK. The note with it: read-out: apparent Kd; compound concentrations: 100 nM and 1000 nM (sheet 'Samples'), CATDS: 0.137200771005723; n = 1.
A further assay deals with PIP4K2C. The note with it: read-out: apparent Kd; compound concentrations: 100 nM and 1000 nM (sheet 'Samples'), CATDS: 7.7645763885448402E-2; n = 1.
The mark [1] stands for this setting: compound concentrations:100 nM and 1000 nM (sheet 'Samples').

SMILES strings stand for the structures. Like-named read-outs stand apart in the source and are kept apart here.

Regarding `COc1cc2c(Nc3cccc(NC(=O)c4ccccc4)c3)ncnc2cc1OCCCN1CCOCC1` [GSK223810A], the potency estimated from few doses was 2.31 µM with MAP2K1, 1.55 µM in the assay with MAPK11 (CATDS: 0.33231746948784902) and 1.03 µM in the assay with RET.
Consider `Cc1c(Cn2c(C)nn3c(=O)cc(N4CCOC(C)C4)nc23)cccc1C(F)(F)F` (stereo not drawn) [GSK2344444A], for which the potency estimated from few doses with MAP2K2 was 1.81 µM; in the assay on NQO1, 1.56 µM; in the assay with PIK3CB it was 0.0134 µM; in the assay on PIK3CD, 0.02 µM.
`CN(C)c1cc2c(Nc3ccc4c(cnn4Cc4ccccc4)c3)ncnc2cn1` [GW282974X]: the potency estimated from few doses in the assay on MAP2K5 was 1.47 µM; with RIPK2, 0.989 µM.
As to `CNC(=O)Oc1cc(C)c(/C=C/c2cncc(C(=O)NC)c2)c(C)c1` [GW432441X], the potency estimated from few doses in the assay on MAP2K5 is 0.231 µM; in the assay with PBK, 1.68 µM; in the assay on PTK6, 0.0453 µM; in the assay on RIPK2, 0.0281 µM; in the assay on RIPK3, 0.399 µM; in the assay on SIK2 it was 1.32 µM.
As for `O=C(Nc1n[nH]c2nc(-c3ccccc3)c(Cl)cc12)C1CC1` [SB-734909], the values for the potency estimated from few doses in the assay on MAP3K12, in the assay with NUAK1 and with NUAK2 were 1.52 µM, 1.98 µM and 1.35 µM, respectively.
Turning to `COc1cc2ncn(-c3cc(OCc4ccccc4Cl)c(C(N)=O)s3)c2cc1OC` [GW852849X], the potency estimated from few doses is 1.95 µM in the assay with MAP3K1 (compound concentrations: 100 nM and 1000 nM (sheet 'Samples'), CATDS: 0.14122884829610699); 0.184 µM with MAP4K5; 0.0682 µM in the assay with PLK1 (CATDS: 0.55429480894525696); 1.96 µM in the assay on SLK (CATDS: 0.14112272983739199); 1 µM with STK10 (CATDS: 0.168955384509856).
Regarding `C[C@@H](Oc1cc(-n2cnc3cc(-c4ccnc(NCCS(C)(=O)=O)c4)ccc32)sc1C(N)=O)c1ccccc1Cl` [GSK907232A], the potency estimated from few doses was 0.0806 µM in the assay with MAP3K1 (compound concentrations: 100 nM and 1000 nM (sheet 'Samples'), CATDS: 0.38790530075406598); 0.0536 µM with PLK1 (CATDS: 0.48589470973507998); 1.33 µM in the assay on SLK (CATDS: 0.160364449090587); 0.534 µM in the assay on STK10 (CATDS: 0.19500034290566101).
On to `C[C@@H](Oc1cc(-n2cnc3ccc(-c4ccncc4)cc32)sc1C(N)=O)c1ccccc1Cl` [GSK483724A], for which the potency estimated from few doses with MAP3K1 (setting [1]) is 1.84 µM.
For `C[C@@H](Oc1cc(-n2cnc3ccc(OC4CCN(C)CC4)cc32)sc1C(N)=O)c1ccccc1Cl` [GSK579289A], the potency estimated from few doses in the assay on MAP3K1 (setting [1]) was 1.34 µM; in the assay with NUAK2, 0.601 µM; in the assay with PAICS, 1.76 µM; with PIK3CG it was 1.03 µM.
For the molecule `Cl.Nc1c(C(=O)c2cccc(-c3ccncc3)c2)cnn1-c1ccc(F)cc1` [RO1165037-001], the potency estimated from few doses in the assay on MAP3K6 was 1.81 µM; in the assay with MAPK11 (CATDS: 0.53536571927793597), 1.39 µM.
On to `CC(C)(O)Cn1c(=O)c(Oc2ccc(F)cc2F)cc2cnc(NC3CCOCC3)nc21` [RO5036558-000], for which the potency estimated from few doses is 0.0714 µM in the assay with MAPK10; 1.37 µM in the assay on MAPK11 (CATDS: 7.7724815915961296E-2); 0.0248 µM with MAPK14; 0.578 µM in the assay on MAPK8; 0.127 µM with MAPK9; 0.0404 µM with MAPKAPK2. Besides, the potency estimated from few doses in the assay on NLK was 0.134 µM; in the assay with PIP4K2C, 1.38 µM.
